# S1P4 antagonist = S1P4 receptor antagonists, primary screen, cell-based; Sphingosine 1-phosphate receptor 4 (Homo sapiens), O95977; S1P4-expressing cells, antagonist mode, reporter read-out; inhibition, % at 4.98 µM; 220,000 tested, 0.26% active; AID 1510, 2009; in the data active = inhibition above about 29%;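 also: 0% = wells stimulated with agonist and 100% = vehicle wells without agonist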
# Ins promoter up = insulin promoter activators in MIN6 cells, imaging, high-content screening, mouse beta cells | 190,000 tested, 0.3% active | MIN6 insulin promoter-GFP reporter; hits give high values | z-score at 5 µM;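 active = z-score above 3 at 5 µM with at least 500 cells counted in the well; inconclusive = wells under 500 cells, flagged as cytotoxic or low count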
# S1P3 antag = S1P3 receptor antagonists, primary screen, cell-based; Sphingosine 1-phosphate receptor 3 (Homo sapiens), Q99500; CHO S1P3 NFAT-BLA reporter, FRET fluorescence, antagonist mode; inhibition, % at 4.98 µM; 170,000 tested, 0.27% active;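 active = inhibition above the plate cutoff, the mean inhibition of test wells on that plate plus 3 SD, cut at about 28% in these data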;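 also: cells challenged with S1P at its EC80 of 0.8 µM; blue over green emission ratio from cleaved BLA substrate after 4 h stimulation; 0% = S1P-stimulated wells and 100% = unstimulated DMSO-only wells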
# INS promoter inh = inhibitors of insulin promoter-driven GFP, primary screen, imaging, TRM-6 cells (human fetal islet line), eGFP reporter, cell count; inhibition, % at 2 µM; 130,000 tested, 0.9% active; reporter expression induced with tamoxifen;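 active = inhibition above the mean plus 3 SD, with well images judged a real hit on visual review, cut at about 60% in these data, passing the limit was not always enough; inconclusive = inhibition over the cutoff but images rejected on review; inactive = inhibition not above the cutoff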
# Hsp70 activator = Hsp70 transcriptional activators, primary screen, cell-based, HeLa, Hsp70 promoter luciferase, luminescence, 10 µM; HeLa Hsp70 promoter luciferase reporter; scaled: vehicle 0, proteasome-inhibitor control 100%; activation, % at 10 µM; 200,000 tested, 0.04% active; AID 1203, 2008;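 active = activation above the mean across all tested compounds plus 3 SD, cutoff set per campaign, cut at about 5.5% in these data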;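 also: 100% = MG132 at 30 µM as the positive control and 0% = DMSO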
# S1P4 ag = S1P4 receptor agonists, primary screen, cell-based; Sphingosine 1-phosphate receptor 4 (Homo sapiens), O95977; S1P4-expressing cell line, agonist reporter assay; activation, % at 4.98 µM; 220,000 tested, 0.35% active; AID 1509, 2009; in the data active = activation above about 11%;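 also: 0% = DMSO vehicle and 100% = reference agonist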
# S1P4 antag cf = S1P4 receptor antagonists, human, confirmation, cell-based | 520 tested, 71% active | shares compounds with S1P4 antagonist | S1P4-expressing cell line, antagonist mode, reporter read-out | AID 1524, 2009 | inhibition, % at 4.98 µM; in the data active = inhibition above about 30%
# S1P1 antag = S1P1 receptor antagonists, human, counter-screen for S1P4 antagonist project, cell-based. shares compounds with S1P4 antagonist. cell-based S1P1 antagonist counterscreen, inhibition. inhibition, % at 4.98 µM. 520 tested, 37% active; in the data active = inhibition above about 40%;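 also: receptor stimulated with S1P near its EC80; 0% = agonist stimulated wells and 100% = vehicle only wells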
# Target sequence (P21453 whole entry, looked up): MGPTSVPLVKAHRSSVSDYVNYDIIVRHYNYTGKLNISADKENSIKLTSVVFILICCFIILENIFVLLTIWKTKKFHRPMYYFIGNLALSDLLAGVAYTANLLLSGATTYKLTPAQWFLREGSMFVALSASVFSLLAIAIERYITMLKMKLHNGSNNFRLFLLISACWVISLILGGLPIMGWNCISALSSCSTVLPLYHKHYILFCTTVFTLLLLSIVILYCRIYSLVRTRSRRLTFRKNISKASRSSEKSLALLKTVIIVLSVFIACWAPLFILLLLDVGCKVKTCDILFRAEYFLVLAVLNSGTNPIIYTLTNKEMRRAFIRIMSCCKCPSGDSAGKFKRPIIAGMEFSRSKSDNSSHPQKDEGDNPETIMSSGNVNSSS
# * hit, by the source's call; i = inactive; ? = inconclusive; · = no result shown. In the library only some 1.5% were active in any assay of this set; here they are far more common.
SMILES,S1P4 antagonist,Ins promoter up,S1P3 antag,INS promoter inh,Hsp70 activator,S1P4 ag,S1P4 antag cf,S1P1 antag
COc1ccc(C(=O)C[n+]2cn(C(F)F)c3ccccc32)c(F)c1,-8.1,·,-24.5,·,0.1,1.3,·,·
CC(=O)N=c1c(C#N)cc2c(=O)n3cccc(C)c3nc2n1CC(C)C,·,·,-19.1,·,·,·,·,·
O=[N+]([O-])c1cc(Cl)c(O)c2ncccc12,30.8*,-1.04,-18.3,·,-0.1,3.5,62.4*,54.7*
CCOC(=O)C(=Cc1ccc(F)cc1)C(=O)OCC,18.6,0,·,-19.2,0.1,-1.4,·,·
COc1cccc(C(=O)Nc2nc(C)cs2)c1,-0.6,0.44,·,-18.4,-0.1,-0.6,·,·
COc1cc2c3nnc(-c4ccccc4)c-3cn(Cc3ccccc3F)c2cc1OC,84.1*,·,11.5,i,0.0,-5.3,85.7*,128.1*
Cc1ccc(C(=O)Nc2nc3ccccc3n2CCN2CCCC2)cc1,30.5*,-0.72,-4.3,·,-0.1,-2.5,8.0,-10.9
Oc1ccccc1C1Nc2cccc3cccc(c23)N1,-30.2,-1.4,17.1,33.3,-0.1,1.6,·,·
C/C(CC(C)(C)C1CCCCC1)=N\NC(N)=S,47.7*,-0.45,·,32.3,-0.4,-0.8,66.7*,-11.1
O=C(NC1CCCC1)C(c1ccncc1)N(Cc1ccco1)C(=O)c1ccc(-c2ccccc2)[nH]1 (stereo not given),46.8*,-0.48,-4.6,-53.9,0.0,-1.2,22.3,1.5
C/C=C/C(=O)OCC(=O)Nc1ccc(C)c(S(=O)(=O)N(C)C)c1,-18.5,1.25,14.1,-20.0,0.1,1.1,·,·
COc1ccc(-c2csc(NC3OC(=O)c4c3ccc(OC)c4OC)n2)cc1OC (stereo not given),32.3*,0.66,0.0,·,·,0.6,57.6*,43.5*
O=c1cc(-c2ccccc2)nc2c(-c3ccccc3)c(C(F)(F)F)[nH]n12,-16.8,0.06,16.2,·,·,1.3,·,·
CC(C)n1cnc2c(N(C)c3ccccc3)nc(N(CCN(C)C)Cc3ccccc3)nc21,·,-2.62,·,·,·,·,·,·
CN(C)c1cccc(C(=O)NCC2CCCO2)c1 (stereo not given),-19.1,-0.98,-9.1,-12.1,0.1,-1.2,·,·
CCCCNCc1cc(OCC)c(OCC)cc1Br,-9.6,-0.29,5.7,·,0.3,-0.3,·,·
O=C1c2cccc3c([N+](=O)[O-])ccc(c23)C(=O)N1Cc1cccnc1,72.1*,2.88,7.0,i,-0.2,2.1,95.3*,42.2*
CCOC(=O)C1C(=O)N(C(=O)c2ccc(OC)cc2)CC1c1ccccc1 (stereo not given),0.8,0,-12.7,50.0,-0.2,-0.4,·,·
Fc1c(F)c(F)c(/C=N/NC(=S)Nc2cccnc2)c(F)c1F,39.9*,·,-3.7,·,-0.1,-3.0,65.8*,18.7
O=C(CCl)Nc1cc(S(=O)(=O)N2CCCCCC2)ccc1Cl,-16.9,0.39,1.9,-16.7,0.0,-1.3,·,·
CCOc1ccc(-c2nc(-c3ccccc3)no2)cc1OCC,78.4*,-0.34,-13.4,·,0.2,1.3,-2.9,-42.4
O=c1c(Cl)c(Cl)cnn1Cc1ccc(F)cc1,60.1*,0.61,-1.2,·,-0.3,-3.9,104.9*,31.0
Cc1ccnc(N2C(=O)c3cccc4c([N+](=O)[O-])ccc(c34)C2=O)c1,105.4*,3.14*,·,·,-0.1,1.3,115.3*,133.1*
COC(=O)C1CC(O)CN1C(=O)Nc1ccccc1 (stereo not given),-15.9,0.06,-40.0,·,-0.2,1.6,·,·
Cn1nc(-c2ccc(Cl)cc2)nc2c(=O)n(C)c(=O)nc1-2,89.6*,-0.4,·,-5.4,-0.5,-9.2,110.4*,87.7*
SMILES,S1P4 antagonist,Ins promoter up,S1P3 antag,INS promoter inh,Hsp70 activator,S1P4 ag,S1P4 antag cf,S1P1 antag
O=C(NC1CCCC1)C(c1ccncc1)N(Cc1ccccc1)C(=O)c1ccc(-c2ccccc2)[nH]1 (stereo not given),-6.8,0.12,1.8,-36.7,-0.2,-0.3,·,·
Cc1cccc(C)c1NC(=O)c1ccc(-c2ccc(Cl)cc2Cl)o1,95.7*,0.51,·,64.5,-0.4,0.7,110.7*,-2.1
O=C(Nc1cccc(S(=O)(=O)N2CCCCC2)c1)c1ccc([N+](=O)[O-])o1,53.8*,0.09,-14.7,·,0.8,-4.4,95.2*,19.2
OCC1(Cc2ccccc2)CCN(Cc2ccc(-c3ccco3)cc2)CC1,-7.7,-0.21,2.6,·,-0.3,0.6,·,·
Cc1cc(Nc2ccccc2)nc2cc(O)ccc12,91.8*,0.22,-14.7,-36.6,-0.1,0.5,81.2*,41.1*
CC(C)OCc1c(C(=O)OC/C(O)=C(\C#N)c2nc3ccccc3[nH]2)oc2ccccc12,-6.8,-0.21,-2.2,0.0,0.9,-0.8,·,·
CS(=O)(=O)c1nc(-c2ccc(F)cc2)cc(C(F)(F)F)n1,70.1*,0.4,-9.9,·,1.7,-2.5,116.9*,20.8
O=C(NCCc1ccc(Cl)cc1)C1CCN(S(=O)(=O)N2CCC3(CC2)OCCO3)CC1,-7.1,-0.05,-6.8,-23.1,0.0,1.6,·,·
O=C(Nc1ccc(Cl)cc1)c1cccnc1N1CCCCC1,95.0*,-0.88,·,20.0,0.0,1.0,2.1,10.7
CCCn1c(NC(=O)c2ccccc2)nc2ccccc21,29.5*,0.11,-59.1,31.2,-0.2,-3.2,4.9,8.9
COc1ccc(C)cc1N(C(=O)COc1ccccc1)c1nc2ccccc2s1,10.2,-0.1,-0.3,43.8,-0.4,-1.5,·,·
CN(C)S(=O)(=O)c1ccc(NC(=O)N2CCN(c3ccccc3Cl)CC2)cc1,-19.5,-0.01,·,13.3,-0.2,1.5,·,·
CCCCOc1ccccc1C(=O)NCCCC(=O)O,34.6*,-0.79,·,28.8,-0.2,-5.8,-3.3,-2.4
COc1cc(CNCCO)cc(Cl)c1OCc1ccc(Cl)cc1Cl,31.1*,·,-15.0,·,-0.3,4.3,50.6*,64.0*
COc1cc(CNCCO)cc(Br)c1OCc1ccccc1Cl,13.5,-0.95,·,19.2,-0.3,9.5,·,·
Oc1ccccc1C1CC(c2cccs2)=NC(c2ccc(Cl)cc2)N1 (stereo not given),46.4*,-0.23,-6.3,50.0,0.0,-0.3,21.1,12.2
CCCN1C(=O)S/C(=C/c2ccc(N3CCOCC3)o2)C1=O,33.1*,·,-3.7,·,·,-2.5,14.0,6.7
CC(NC(=O)CN(c1cccc(C(F)(F)F)c1)S(=O)(=O)c1ccc(Cl)c([N+](=O)[O-])c1)c1ccccc1 (stereo not given),44.4*,-0.54,-18.0,-20.0,-0.3,0.1,87.3*,52.9*

# Source: PubChem (several laboratories)
